Measurements published in the supplement of paper PMC6555819.

Each sequence was assayed on VDR:RXRa (NR concentration 270 nM, RXRa partner concentration 90 nM) (assay: PBM binding z-score (relative to random genomic background probes); higher = stronger binding; sequences stand for … in GC…GCGATTGACAGCGTAGAATGAAGG).
Procedure: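 Protein-binding microarray (Agilent 4x180K custom design, double-stranded 60-nt probes: 5' GC cap, 34-nt variable region, 24-nt constant primer region; full probe sequence given). Purified or IVT nuclear receptor:RXRα heterodimers (3:1 NR:RXRα, mostly 270:90 nM) or homodimers were incubated for 1 h in PBS with 2% milk and no ligand, then detected with Alexa488 antibodies. Fluorescence from o1-orientation probes (~5 replicates averaged) was converted to z-scores against 500 random hg19 background probes. Variable regions are seed direct-repeat (DR0–DR5) sites, all their single-nucleotide variants and half-site ablations.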
With TCTTGTAGATCAAAGGTTAAGACAGCCGAAGCCT the PBM binding z-score was 1.68.
Work on CGTGCAAGGTCAGAGAGGTCAGTGAATGCCGAGT yielded a PBM binding z-score of 7.22.
CCTGCTAGGTCAAGGGTCAGCTAAAGCAGCTCGC showed a PBM binding z-score of 4.17.
For CTATGTAGGATAAGGGGGTCATTCAGTTTGAAAG, the PBM binding z-score was 6.5.
With CCGAGTAGGTTACGAGTGGGCATTCAGTGCGAAT the PBM binding z-score was -0.217.
AATACAGGGTCACTTGGCCAGAGTAGGTACGAAT gave a PBM binding z-score of 4.36.
TCGAGTAGGTTACGGGGTCATTCAGGGATGAAGA showed a PBM binding z-score of 6.34.
Work on CTATGTAGGTTAAGGGGGTCATTAAGTTTGAAAG yielded a PBM binding z-score of 7.64.
In the case of TAGCCTAGGTCATGGGCCAGTTTACCACGCGAAC, the PBM binding z-score is reported as 2.61.
With TGAATGAGGTTTAAGATCAGGGAACGTGGCGTCG the PBM binding z-score was -0.255.
AATACAGGATCACTAGGCCAGAGTAGGTACGAAT gave a PBM binding z-score of -0.235.
CAGCCTAGGTGAGGGCCAGTATAGGAGGAACGTT gave a PBM binding z-score of -0.634.
ATATGTAGGTTAGGGTCATTCTGAAAGTAGGGAA was tested, and the PBM binding z-score was 4.44.
CTAACTAGGTCACCGGAAGGTCAAAGTCCGCATG showed a PBM binding z-score of 6.08.
For CAAACTAGGTCAAAGGACAGTGAAAGGCGACGTA, the PBM binding z-score was 1.53.
CCGAGTAGGTTACGAGGGGGCCTTCAGTGCGAAT was tested, and the PBM binding z-score was 1.73.
Work on TCGAGTAGGTTGCGGGGGCATTCAGGGATGAAGA yielded a PBM binding z-score of 3.33.
CGAACTAGGTCAAAGGACAGCGAAAGGCGACGTA showed a PBM binding z-score of 1.47.
Work on TCTCGGAGGACACGAAAGGGCAGAGCTCGACATC yielded a PBM binding z-score of -0.0327.
Sequence TCGAATAGGTTACGGGGGCATTCAGGGATGAAGA has a PBM binding z-score of 4.6.
CCTACTGGGCCATCAGGTGATTGATATCAACGTT showed a PBM binding z-score of -0.317.
CCGAGTAGGTTACGAGGGGGCATTAAGTGCGAAT was tested, and the PBM binding z-score was 5.39.
Work on CCTAGTTGGTCAAGGTAACACACGCTATAGGTAC yielded a PBM binding z-score of 0.707.
Sequence TCGAGTAGGTAACGGGGGCATTCAGGGATGAAGA has a PBM binding z-score of 3.38.
In the case of CCGAGTAGGTTACGAGGGGGCATTCAGTGCGAAT, the PBM binding z-score is reported as 5.35.
CAAAGTAGGTCAAGAGGTCAAAGTCCGCTTCCCG showed a PBM binding z-score of 6.25.
CCTACGGGGCCAAGGTCATTGATCAGTCAAAGCA gave a PBM binding z-score of 3.52.
ATATGTAGGTTAGGGTCTTTCAGAAAGTAGGGAA gave a PBM binding z-score of 0.666.
ATCGAAAGGTCGAAAGTGAGTATACCCACCCGAA was tested, and the PBM binding z-score was 2.18.
ATATGTAGGTTAGGGTCATTTAGAAAGTAGGGAA showed a PBM binding z-score of 4.26.
Work on ACTCGGAGGACAAAGGTAAGAGCTACGCCAGTGA yielded a PBM binding z-score of -0.371.
CGAACTAGGTCACCAGGACTGTGAAGAGGTTGGA gave a PBM binding z-score of 2.26.
Work on CGTCGAAGGTCAATGCTAGGTCAGTGAAAGCATT yielded a PBM binding z-score of 4.47.
With ACTCGGAGGACAAATGTCAGAGCTACGCCAGTGA the PBM binding z-score was -0.292.
Sequence GCTTCCGGGTCAAAGGTTATAGCATGAATAGAAT has a PBM binding z-score of 5.69.
For CCGAGTAGGTTAGGAGGGGGCATTCAGTGCGAAT, the PBM binding z-score was 4.91.
Work on TTACCAAAGTGAAAGGTCGTTGATGCACGCCTTG yielded a PBM binding z-score of 1.86.
ACTATCAGGCCAAGGGTCACTCAAGATTAGTCCG showed a PBM binding z-score of 3.13.
Sequence CTATGTAGGTTAAGGGGGTCATTCAGTTTGAAAG has a PBM binding z-score of 7.57.
With CTATGTAGGTTAAGGGGGACATTCAGTTTGAAAG the PBM binding z-score was 4.95.
